Source: PubChem (The Scripps Research Institute Molecular Screening Center)
Sampled rows, rich in hits. Any-hit rate of the full collection: about 2.7%.
PAFAH1B3 inh: inhibitors of human PAFAH1B3; inhibition, % at 3.39 µM; recombinant PAFAH1B3, FP-rhodamine probe, fluorescence polarization; 340,000 compounds, 0.28% hits; AID 492972;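 active = inhibition above the screen-wide average of all tested compounds plus 3 SD, cut at about 25% in these data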;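 also: 0% = enzyme with DMSO only and 100% = wells lacking PAFAH1B3 protein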
Target sequence (Q15102 whole entry, looked up): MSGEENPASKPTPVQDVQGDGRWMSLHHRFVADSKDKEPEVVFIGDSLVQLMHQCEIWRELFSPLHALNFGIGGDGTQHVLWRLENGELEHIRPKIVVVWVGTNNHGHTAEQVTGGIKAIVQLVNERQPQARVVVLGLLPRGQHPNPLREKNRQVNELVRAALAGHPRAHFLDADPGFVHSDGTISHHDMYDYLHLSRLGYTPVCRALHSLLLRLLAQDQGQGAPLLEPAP
TCR-CD3 inh: human TCR-CD3 binding inhibition; inhibition, % at 9.4 µM; AID 651800; 360,000 compounds, 0.37% hits; TAMRA-labeled TCR probe fluorescence, biochemical; in the data active = inhibition above about 19%;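 also: recombinant mutant TCR 2C K166C tagged with TAMRA read by polarization; 0% = receptor in buffer alone and 100% = receptor with positive control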
PAFAH2 inh: PAFAH2 (human) inhibition; Q99487; recombinant PAFAH2, FP-rhodamine activity probe, fluorescence polarization; inhibition, % at 3.39 µM; 340,000 compounds, 0.99% hits; AID 492956;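 active = inhibition above the mean over all tested compounds plus 3 SD, cut at about 30% in these data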;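 also: inhibitors block probe labeling of enzyme so polarization drops; 0% = enzyme with DMSO and 100% = wells lacking PAFAH2 protein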
pPAFAH FP inh: inhibitors of human plasma PAF acetylhydrolase (pPAFAH); Q13093; recombinant pPAFAH, FP-rhodamine probe fluorescence polarization; inhibition, % at 3.39 µM; 330,000 compounds, 1.5% hits;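 active = inhibition above the mean inhibition across the screen plus 3 SD, cut at about 25% in these data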;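 also: inhibitors block binding of the rhodamine activity-based probe so polarization drops; 0% = enzyme with DMSO and 100% = wells lacking pPAFAH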
PAFAH1B2 FP inh: blocks human PAF acetylhydrolase 1b catalytic subunit 2 | inhibition, % at 3.39 µM | 340,000 compounds, 1.2% hits | recombinant PAFAH1B2, FP-rhodamine activity probe, fluorescence polarization;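 active = inhibition above the mean of all tested compounds plus 3 SD, cut at about 24% in these data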;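 also: 0% = enzyme with DMSO and 100% = wells lacking PAFAH1B2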
Target sequence (P68402 whole entry, looked up): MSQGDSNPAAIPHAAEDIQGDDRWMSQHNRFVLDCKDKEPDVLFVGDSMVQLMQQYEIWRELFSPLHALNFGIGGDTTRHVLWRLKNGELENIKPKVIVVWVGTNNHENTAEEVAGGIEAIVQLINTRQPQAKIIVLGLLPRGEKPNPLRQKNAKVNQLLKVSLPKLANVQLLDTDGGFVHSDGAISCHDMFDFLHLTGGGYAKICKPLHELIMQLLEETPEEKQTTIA
* hit, by the source's call; nt = no result shown.

SMILES	PAFAH1B3 inh	TCR-CD3 inh	PAFAH2 inh	pPAFAH FP inh	PAFAH1B2 FP inh
NS(=O)(=O)c1ccc(N/C=C\C(=O)c2ccc(F)cc2)cc1	3	7	-5	4	1
CCOC(=O)c1sc2nc3c(SCC(=O)O)cc(C(=O)c4cc(F)ccc4O)cn3c(=O)c2c1C	-80	-3	-61	-13	-33
COc1ccc(CCNC(=O)CC(Cc2ccccc2)C(=O)O)cc1OC (stereo not given)	12	-2	20	3	9
COc1ccc(-c2[nH]c(-c3ccc(SC)cc3)nc2SCC(=O)Nc2nccs2)cc1	25	1	-21	7	27*
Cc1ccc2c(c1C)-c1c(ccc(C)c1C)C(=O)C2=O	70*	8	31*	nt	15
Cc1ccc(C(=O)NCCN2CCC(n3c(=O)[nH]c4ccccc43)CC2)cc1F	nt	-2	nt	nt	nt
COc1ccc(C2/C=C\CC(NS(=O)(=O)c3ccc(C)cc3)CC(=O)N2Cc2ccccc2F)cc1 (stereo not given)	1	nt	3	4	2
Cc1ccc(SC2=C(N(C)C)C(=O)c3ccccc3C2=O)cc1	34*	-7	19	nt	25*
CC(C)CC1=C/C(=C/c2ccc(-c3ccccc3)o2)C(=O)O1	2	-5	27	29*	0
CC(C)Oc1cccc(C(=O)C2CCCN(Cc3ccc4nonc4c3)C2)c1 (stereo not given)	-4	4	0	32*	-2
CCc1cc2cc(C)ccc2nc1SCC(=O)N1CC(=O)Nc2ccccc21	7	4	-11	29*	0
COc1ccc(OC)c(C(=O)CN2CCN(S(=O)(=O)c3ccc(Br)cc3)CC2)c1	5	6	3	7	29*
CCN(C(=O)C1CCCN(c2ncnc3c2nc2n3CCCCC2)C1)c1cccc(Cl)c1 (stereo not given)	10	0	-1	5	5
CN(Cc1ccccc1)C(=O)COc1cc(=O)n(C)c2ccccc12	-9	-7	-9	32*	9
O=C(CCSCc1cccc(Cl)c1)NCCc1ccc(Cl)cc1	0	3	1	4	28*
Cc1ccc(C(CCN(Cc2ccccc2)C(=O)c2ccco2)c2ccco2)cc1 (stereo not given)	1	-4	15	30*	-4
COc1cc(NCCCn2cnc3c(OC)ncnc32)cc(OC)c1OC	nt	-2	nt	nt	nt
C[C@@H](NC(=O)C1(c2ccccc2)CCN(C(=O)OC(C)(C)C)CC1)C(=O)N[C@@H](C(=O)O)c1ccccc1	2	8	6	6	3
CN(CC(=O)Nc1ccccc1Cl)C(=O)COC(=O)CSc1ccc(F)cc1	-4	-3	0	23	15
O=C(NNc1nc2cc3c(cc2s1)OCO3)c1cccc(F)c1	10	-1	-1	8	9
COc1cccc(C(=O)OCC(=O)Nc2ccc3c(c2)OCCO3)c1	14	-4	76*	28*	9
CN(C)c1ccc(NC(=O)c2cccc(C(=O)Nc3ccc(N(C)C)cc3)n2)cc1	8	-4	-5	26*	-1
CN(Cc1ccc2c(c1)CCCN2C)C(=O)[C@@H](Cc1ccccc1)NC(=O)[C@H]1O[C@@H](n2ccc(=O)[nH]c2=O)[C@H](O)[C@@H]1O	nt	5	nt	nt	nt
O=C1CC(Nc2ccc(N3CCOCC3)cc2)C(=O)N1Cc1ccccc1 (stereo not given)	3	18	25	34*	2
COCCNC(=O)CCc1ccc(S(=O)(=O)Nc2ccc(C)cc2)cc1	-4	-7	1	25*	12
SMILES	PAFAH1B3 inh	TCR-CD3 inh	PAFAH2 inh	pPAFAH FP inh	PAFAH1B2 FP inh
COc1ccc(S(=O)(=O)N[C@@H](CSCc2ccccc2)C(=O)O)cc1	9	-2	7	nt	17
CC(/C=N/NC(=O)NC1CCCCC1)=C\c1ccccc1	12	6	0	29*	1
O=C(Cn1c(O)c(/C=C2\C=Nc3ccccc32)sc1=O)N1CCOCC1	1	6	-3	5	4
c1ccc(-c2nn3c(Cn4cnc5ccccc54)nnc3s2)cc1	4	4	7	0	3
Cc1ccc(-c2csc3ncnc(SCc4ccc(C(=O)O)cc4)c23)cc1	nt	-1	nt	29*	nt
Cn1c(=NC(=O)c2ccc(S(=O)(=O)N3CCCc4ccccc43)cc2)sc2cc(S(C)(=O)=O)ccc21	-6	-3	-18	5	-2
CC1CCN(c2ccc(C(=O)O)cc2NS(=O)(=O)c2ccc(Br)cc2)CC1	7	-3	10	3	28*
CCn1c(CNC(=O)c2ccccc2Br)nnc1SCC(=O)NC1=NCCS1	6	-3	2	5	2
CCc1ccc(-c2cn(C3CCCCC3)c(=S)[nH]2)cc1	6	-12	9	30*	1
Cc1ccc(CSCCNS(=O)(=O)c2ccc(C)cc2)cc1	1	-3	1	8	25*
O=C(CSC(=S)N1CCCC1)c1cc(Br)cc(Br)c1O	nt	-34	nt	25*	nt
Cc1cc(Br)ccc1SCC(=O)OCC(=O)NCc1ccco1	4	7	0	22	16
COc1ccc(NC(=O)c2cc3c(Cl)nc4ccccc4c3s2)cc1OC	8	-6	0	27*	-1
Cc1ccc(S(=O)(=O)NCCCNS(=O)(=O)c2ccc(C)cc2)cc1	-1	8	-6	26*	4
N#Cc1ccc(-c2ccco2)nc1SCC(=O)c1ccc(Cl)cc1	2	7	1	39*	7
c1ccc(CCN=C2CCCc3c2[nH]c2ccccc32)cc1	5	1	-2	3	0
O=C(O/N=C(\c1ccccc1)c1ccncc1)c1ccccc1F	4	8	53*	9	33*
O=C(Cc1ccccc1)NNC1CC(=O)N(c2ccc(Cl)cc2)C1=O (stereo not given)	8	1	6	0	5
CC1Cc2ccccc2N1C(=O)COC(=O)CSc1ccc(F)cc1 (stereo not given)	-5	6	1	12	26*
N#Cc1c(-c2ccccc2)cc(-c2ccccc2)[nH]c1=O	2	1	-7	3	4
NC1=NC(=O)/C(=C/c2cn(CCC(=O)O)nc2-c2ccc(F)cc2)S1	8	-1	4	0	48*
COc1ccc(OC)c(-c2oc3ccccc3c(=O)c2O)c1	6	-7	-1	5	1
O=c1[nH]c(=S)[nH]c2nc(-c3ccccc3)cnc12	9	0	1	-2	4
CCn1c(=O)c2c(n3cnnc13)-c1ccccc1CC21CCCCC1	7	0	0	4	26*
CN(C)S(=O)(=O)c1cccc(C(=O)Nc2ccccc2Cl)c1	-2	2	12	7	3
Cc1ccccc1CN1C(=O)CSCC1(C)C(=O)Nc1ccc2c(c1)OCCO2 (stereo not given)	nt	6	nt	nt	nt
CN(C(=O)c1ccc(NC(=O)Cc2ccc(NC(=O)C3CCCN(C(=O)C4CCC4)C3)cc2)cc1)C1CC1 (stereo not given)	5	0	0	-5	5
COc1ccc(-n2cc(-c3ccccc3)c3c(N4CCN(CCO)CC4)ncnc32)cc1	-1	nt	-1	23	-1
